VACV mCherry inh: inhibitors of vaccinia virus infection (mCherry reporter signal) | Potency, µM (series often up to 36.5 µM), for inactives: at the top dose activity change, negative = inhibition, usual class: inhibitors | Vaccinia virus mCherry reporter infection, fluorescence | AID 720579 | 310,000 tested, 0.63% active; calls by dose curve; tested in A549 cells; also: potency is read from the fitted curve at half-maximal effect; nearly all actives have a fitted effect of over 35% in size
HCV inh: blocks hepatitis C virus | Huh7.5.1 HCVcc-Cre infection, luciferase reporter, 44 h | Potency, µM (highest dose often 41.8 µM), inactives show top-dose activity change, negative = inhibition, most hits filed as inhibitors | 340,000 tested, 3.4% active | AID 651820; active = well fitted inhibition curve with a large enough effect; inconclusive = small, poorly fitted or top-dose-only effect, or another doubt; inactive = no such curve, though single readings can be large or run the other way; also: potency is read from the fitted curve at half-maximal effect
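Compounds are dispensed onto cells plated 4 h earlier at 1,000 per well, with HCVcc-Cre virus (about 0.5 moi) added next. Following 44 h of culture, luminescent signal is measured for 15 sec after 15 min with substrate at room temperature.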
HCMV inh: human cytomegalovirus inhibition; activity change, negative = inhibition, % at 57.5 µM; 410,000 tested, 4.5% active; HFF cells, HCMV-luciferase reporter, 72 h; active compounds read low; in the data active = activity change below about -60%; inconclusive = no clear call, values can overlap the other calls; inactive = above about -39%
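Steps: HFFs plated, 16 h 37C; compounds added; HCMV-luciferase added to MOI 1 PFU/cell; 72 h 37C; OneGlo reagent, 5 min room temperature; luminescence read, normalized to controls.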
FMDV antiviral: blocks foot and mouth disease virus; 410,000 tested, 1.2% active; FMDV antiviral cell-based qHTS; AID 1159524; Potency, µM (doses to about 57.9 µM), for the others: at the top dose activity change, negative = inhibition, actives largely listed as inhibitors; calls by dose curve; tested in HEK293T cells; also: read-out not given here; potency is read from the fitted curve at half-maximal effect; nearly all actives have a fitted effect of over 45% in size
Vaccinia Venus: vaccinia inhibition (Venus reporter). Vaccinia virus Venus reporter expression, fluorescence. Potency, µM (titrated, usually from 36.5 µM), inactives show top-dose activity change, negative = inhibition, actives largely listed as inhibitors. 330,000 tested, 0.46% active. AID 720580; calls by dose curve; tested in A549 cells; also: potency is read from the fitted curve at half-maximal effect; nearly all actives have a fitted effect of over 30% in size
Active calls of the source: *; i = inactive; u = inconclusive; x = no result given; ! = a repeat was not active; [ ] = another dose, or the depositor's remark. Compounds with a hit are over-represented: about 7.3% of the library has one in this group of screens. % is scaled to controls: 0 for no effect and ±100 for the full control effect.

SMILES	VACV mCherry inh	HCV inh	HCMV inh	FMDV antiviral	Vaccinia Venus
CCOC(=O)c1c(N)n(CCCOC(=O)c2ccco2)c2nc3ccccc3nc12	u	11.2µM*	-20.8	u	10µM*
Cc1ccc(NS(=O)(=O)c2ccc(C(=O)NC3CCN(Cc4ccccc4)CC3)cc2)cc1	u	u	-92.1*	u	u
COc1ccc(OC)c(-c2cc(Cl)c3c(c2)CC(CNC(=O)c2coc4c2C(=O)CCC4)O3)c1 (configuration not stated)	-9.7%	x	x	17.8%	3.4%
COc1ccc(CC(=O)Nc2ccc3nc(Nc4ccc(OC)cc4)cc(C)c3c2)cc1	-24.6%	x	-86.3*	-28.9%	-18.0%
CCOc1ccc(/C=C/c2ccc3ccccc3n2)cc1OCC	38.4%	x	x	x	-12.0%
CCOc1ccc(-c2c(C)nn3c(-c4ccccc4)c(C(=O)NCCOC)cnc23)cc1OCC	i	x	-10.2	-31.1%	-7.3%
Cc1ccc(C)n1C1C(=O)N(Cc2ccc(C(C)C)cc2)c2ccccc21 (configuration not stated)	x	x	17.6	x	x
COc1ccc(OC)c(CCNC(=O)Cn2nc(C)c3c(C)n(-c4ccc(C)cc4)nc3c2=O)c1	-29.7%	1.12µM*	-91.8*	u	u
O=C(NCCc1ccc(Cl)cc1)c1ccc(CS(=O)Cc2ccccc2Cl)o1 (configuration not stated)	-14.9%	u	-65.9*!	u	-8.5%
CCn1c(NCc2ccccc2NS(=O)(=O)c2ccc(C)cc2)nc2ccccc21	u	14.1µM*	35.2	-1.1%	u
CC(C)c1[nH]nc2c1C(c1cccc(C(F)(F)F)c1)N(c1ccccc1)C2=O (configuration not stated)	x	x	-32.5	x	x
O=C(Nc1ccc(OC(F)F)cc1)Nc1cccc(C(F)(F)F)c1	-24.6%	u	-79.9*	0.0%	u
Cc1ccc(NC(=O)CSc2nncn3c2cc2sccc23)cc1F	-23.2%	x	-19.8	-8.0%	-13.7%
COc1ccc(-c2cc3nc(NCc4ccc(N(C)C)cc4)n(C)c(=O)c3s2)cc1OC	i	x	u	28.2µM*	u
Cc1nnsc1S(=O)c1ccc(Cl)cc1 (configuration not stated)	x	u	u	-22.2%	x
CCCCOc1ccc(S(=O)(=O)Nc2ccc(NC(C)=O)cc2)cc1	x	8.91µM*	u	-22.8%	x
COc1cc(C)nc(OCCNC(=O)COc2ccc(Cl)cc2Cl)n1	x	u	-60.4*	-14.0%	-14.2%
Cc1ccccc1NC(=O)N[C@H]1CC[C@@]23CCCN2C(=O)CCC[C@H]3[C@H]1C	x	x	-7.4	x	x
COc1ccc(C(NC(C)=O)c2c(O)ccc3ccccc23)cc1OC (configuration not stated)	-15.3%	-12.2%	32.6	-4.7%	-0.6%
CC(=O)Nc1cccc(NC(=O)Nc2cccc(F)c2)c1	i	-6.9%	1.1	25.0%	-6.2%
c1ccc(CN2CCN(c3nc(-c4ccccc4)nc(-n4ccnc4)n3)CC2)cc1	x	11.2µM*	x	-1.2%	x
O=C(c1ccccc1F)N1CCCc2ccccc21	x	5.2%	-5.3	8.9%	x
O=S(=O)(c1ccc2c(c1)CCCN2)N1CCCC1	x	1.4%	0.0	-17.3%	x
O=C(Nc1nc2cc3c(cc2s1)OCCO3)c1ccco1	u	u	-92.1*	u	u
COc1ccc(C=Cc2ccc3ccccc3n2)c(OC)c1	u	x	-87.6*	u	-23.4%
SMILES	VACV mCherry inh	HCV inh	HCMV inh	FMDV antiviral	Vaccinia Venus
COc1ccc(NC(=O)N2c3ccc(OC)cc3[C@@H](NCc3cnc[nH]3)[C@H](C)[C@H]2c2ccccc2)cc1	x	x	32.4	x	x
COc1ccc(C(=O)NCC(c2ccc3c(c2)OCO3)N2CCOCC2)cc1OC (configuration not stated)	-5.0%	x	11.9	-21.1%	-9.4%
Cc1ccc(NC(=O)c2ccc(OCc3c(C)noc3C)cc2)cc1C	-18.8%	4.47µM*	u	31.6µM*	-27.7%
Cc1cc(C)cc(-n2c(N)c(C(=O)Nc3c(C)n(C)n(-c4ccccc4)c3=O)c3nc4ccccc4nc32)c1	u	u	19.4	-9.9%	-14.5%
COc1ccc2nc3cc(Cl)ccc3c(Nc3cc(CN4CCCC4)c(O)c(CN4CCCC4)c3)c2n1	x	x	-100.5*	x	x
C=CCNC(=O)c1oc2ccc(S(=O)(=O)N3CCC4(CC3)OCCO4)cc2c1C	x	-10.2%	0.0	-12.6%	x
Cc1ccc(S(=O)(=O)N2CCN(C(=O)C3CCN(c4ncnc5sc(C)c(C)c45)CC3)CC2)c(C)c1	x	4.47µM*	-80.2*	20µM*	x
COc1cc(=O)n2c(c1C(=O)NC(C)c1ccco1)CCN(C(=O)c1cccc(C)c1C)CC2 (configuration not stated)	-11.5%	x	x	27.0%	-8.4%
COCCNc1nc(Oc2ccc(NC(C)=O)cc2)c2sc(-c3ccccc3)cc2n1	-13.7%	x	-16.4	-17.6%	u
CCCCNC(=O)c1nc2ccccc2nc1-c1ccc(F)c(F)c1	x	x	53.4	x	x
Cc1cnc(SCc2ccccn2)nc1C1CCCN(C(=O)c2ccc3c(c2)OCO3)C1 (configuration not stated)	-18.9%	x	x	-19.0%	-24.6%
O=C1CC(c2ccccc2)Cc2[nH]c(=O)c(-c3nc(-c4ccc(Cl)c(Cl)c4)cs3)cc21 (configuration not stated)	-19.0%	x	11.5	1.4%	-8.7%
COc1ccc(-c2c3c(=O)n(C)c(=O)n(C)c3cn2C2CCCCC2)cc1	-10.9%	25.1µM*	u	x	-29.2%
CC(C)CCNC(=O)Cn1nc(N2CCN(c3ccccc3)CC2)ccc1=O	-5.8%	x	-15.2	-13.7%	7.0%
O=C1c2cccc3cccc(c23)C(=O)N1CCN1CCN(CC(O)COCc2ccc(Cl)cc2)CC1 (configuration not stated)	11.2µM*	11.2µM*	-79.2*	u	u
CCOc1ccccc1N1CCN(Cc2cccc(OC)c2O)CC1	x	u	-13.9	u	x
Cc1c(/C=N/Nc2nc3ccccc3[nH]2)c2ccccc2n1C	i	u	-96.0*	u	-28.0%
Cc1ccc(CCNC(=O)c2c(C)oc3ncn(CC(C)C)c(=O)c23)cc1	-17.3%	x	12.5	-5.7%	-10.1%
CCOC(=O)Cc1csc(NC(=O)c2ccc(C)c(S(=O)(=O)N3CCOCC3)c2)n1	x	u	0.0	31.6µM*	x
CCOc1ccc(N2C(=O)C(c3nnnn3Cc3ccccc3)N(CCOC)C2=O)cc1 (configuration not stated)	x	x	-21.1	x	x
COc1ccc(CCNC(=O)c2ccc(CS(=O)(=O)c3ccc(Cl)cc3)o2)cc1OC	x	12.6µM*	u	15.8µM*	x
Clc1ccc(-c2nnc(NCCN3CCCC3)c3ccccc23)cc1	x	u	-23.3	0.891µM*	x
C=CCn1c(N/N=C/c2ccc(O)cc2)nc2ccccc2c1=O	x	-14.3%	-65.0*	36.6%	x
O=C1c2ccccc2C(=O)N1CCSc1nc2ccccc2c(=O)n1CCCN1CCOCC1	i	-11.4%	25.2	-25.0%	-11.0%
Nc1nc(SCc2ccc(F)cc2)ns1	i	5.7%	-74.3*	34.8%	-12.2%
O=C(c1nnsc1S(=O)(=O)c1ccc(Cl)cc1)N1CCOCC1	u	u	51.9	15.8µM*	u
O=C(Nc1cc(S(=O)(=O)N2CCOCC2)ccc1N1CCOCC1)c1ccc([N+](=O)[O-])s1	x	12.6µM*	u	-19.6%	x

Source: PubChem BioAssay (National Center for Advancing Translational Sciences (NCATS))
